Source: PubChem BioAssay (National Center for Advancing Translational Sciences (NCATS))
GLS inhibitor = qHTS for Inhibitors of Glutaminase (GLS); Glutaminase kidney isoform, mitochondrial (Homo sapiens), O94925; GLS enzymatic activity, qHTS titration; Potency, µM (highest dose often 45.5 µM), inactives show at the top dose activity change, negative = inhibition, hits mostly inhibitors; actives 0.21% (n = 410,000); AID 624170, 2012
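Enzyme dispensed in phosphate buffer (45 mM, pH 8.2, 0.02% Tween-20), compounds pinned in, then 1 mM L-glutamine solution and the glutamate oxidase–HRP–Amplex Red mix added; fluorescence read immediately and again after 30 min at room temperature.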
RECQ1 helicase = qHTS Assay for Inhibitors of RecQ-Like Dna Helicase 1 (RECQ1). Potency, µM (titrated, usually from 57.3 µM), for the others: at the top dose activity, negative = inhibition, actives largely listed as inhibitors. RECQ1 DNA unwinding, red fluorescence kinetic read. ATP-dependent DNA helicase Q1 (Homo sapiens), P46063. AID 2549, 2010. actives 0.54% (n = 240,000);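 further: plate controls were vehicle for no effect and no enzyme for full effect; nearly all actives have a fitted effect of over 30% in size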
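RECQ1T1 50 nM; forked duplex (20 bp + 30-nt ss tails) 200 nM, ATP 2 mM final; pH 8.0, 2 mM MgCl2, 2.5 ug/ml poly(dI-dC); 15 min compound preincubation; discontinuous kinetic read over 2 h at RT.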
PGK inhibitor = qHTS Assay to Find Inhibitors of Phosphoglycerate Kinase; Phosphoglycerate kinase, glycosomal (Trypanosoma brucei brucei), P07378; actives 0.043% (n = 380,000); Potency, µM (doses to about 57.5 µM), inactives show top-dose activity change, negative = inhibition, actives largely listed as inhibitors; PGK/GAPDH coupled, Kinase-Glo luminescence, 60 min; further: nearly all actives have a fitted effect of over 60% in size
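Recombinant glycosomal PGK reaction used 1,3-bisphosphoglycerate generated in-well by GAPDH (100nM final) in 100mM TEA pH 7.6, 5mM MgCl2, 0.01% Tween-20. After 60 minutes at room temperature, ATP was read by Kinase-Glo Plus luminescence end-point.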
TDP1 block = qHTS Assay for Inhibitors of Tyrosyl-DNA Phosphodiesterase (TDP1). recombinant TDP1, AlphaScreen DNA substrate cleavage. AID 485290, 2010. actives 0.28% (n = 350,000). Tyrosyl-DNA phosphodiesterase 1 (Homo sapiens), Q9NUW8. Potency, µM (highest dose often 130 µM), for inactives: at the highest dose activity change, negative = inhibition, actives largely listed as inhibitors; further: nearly all actives have a fitted effect of over 40% in size
Target sequence (Q9NUW8 whole entry, looked up): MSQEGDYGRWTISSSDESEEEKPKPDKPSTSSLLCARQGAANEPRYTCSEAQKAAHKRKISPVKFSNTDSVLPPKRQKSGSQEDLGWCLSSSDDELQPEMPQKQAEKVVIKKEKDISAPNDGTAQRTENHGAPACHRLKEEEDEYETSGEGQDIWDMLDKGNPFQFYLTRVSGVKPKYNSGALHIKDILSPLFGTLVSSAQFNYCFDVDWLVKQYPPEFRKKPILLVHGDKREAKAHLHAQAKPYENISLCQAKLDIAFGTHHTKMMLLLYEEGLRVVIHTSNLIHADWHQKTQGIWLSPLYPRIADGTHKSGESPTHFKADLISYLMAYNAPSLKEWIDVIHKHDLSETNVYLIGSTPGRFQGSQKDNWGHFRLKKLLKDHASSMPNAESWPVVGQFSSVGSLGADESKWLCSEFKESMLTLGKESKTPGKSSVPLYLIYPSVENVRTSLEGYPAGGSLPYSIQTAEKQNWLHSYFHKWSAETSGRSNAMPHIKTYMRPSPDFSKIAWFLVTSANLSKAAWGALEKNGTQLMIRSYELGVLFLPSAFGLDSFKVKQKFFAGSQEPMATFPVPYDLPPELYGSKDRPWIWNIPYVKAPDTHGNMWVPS
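Here, a 5' biotin and 3' phosphotyrosine-FITC DNA oligonucleotide reports Tdp1 activity: intact substrate bridges AlphaScreen beads, while cleavage leaves a 3' phosphate and drops signal. All incubations at room temperature.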
APEX1 inh = qHTS Assay for Inhibitors of the Human Apurinic/apyrimidinic Endonuclease 1 (APE1); actives 0.35% (n = 350,000); Potency, µM (top dose mostly 65.8 µM), without a hit: top-dose activity change, negative = inhibition, usual class: inhibitors; recombinant APE1, TAMRA/BHQ-2 abasic DNA cleavage fluorescence; AID 2517, 2012;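 further: plate controls were vehicle for no effect and reference inhibitor for full effect; nearly all actives have a fitted effect of over 55% in size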
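APE1 at 0.75 nM final was preincubated with compound 15 min at room temperature, then 50 nM double-stranded THF abasic-site substrate (5'-TAMRA/3'-BHQ-2) was added. Fluorescence (ex 525/em 598 nm) was read kinetically; third-minus-first read gave activity.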
BLM helicase inh = qHTS Assay for Inhibitors of Bloom's syndrome helicase (BLM); recombinant BLM DNA unwinding, fluorescence dequenching; actives 0.2% (n = 350,000); Potency, µM (titrated, usually from 56.1 µM), inactives show top-dose activity change, negative = inhibition, usual class: inhibitors; RecQ-like DNA helicase BLM (Homo sapiens), P54132;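 further: plate controls were vehicle for no effect and no enzyme for full effect; nearly all actives have a fitted effect of over 35% in size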
Active calls of the source: *; i = inactive; ? = inconclusive; / = not tested or not shown; ! = not active in a repeat. Sampled rows, rich in hits. Any-hit rate of the full collection: about 0.85%. The call rests on the fitted dose curve; in most records, active means well fitted curve in the direction sought with a large enough effect; inconclusive means small, poorly fitted or top-dose-only effect, or another doubt; inactive means no such curve, though single readings can be large; an effect the other way counts as inactive or inconclusive. Unless noted, on the % scale 0 is the no-effect control and ±100 the full control effect; potency means the concentration at half of the fitted maximal effect.

SMILES	GLS inhibitor	RECQ1 helicase	PGK inhibitor	TDP1 block	APEX1 inh	BLM helicase inh
C=CCn1c(SCC(=O)NC(=O)NC2CCCC2)nnc1C1CCCCC1	1%	2%	-2%	-4%	7%	-8%
Cc1cc(=O)oc2cc(OCC(=O)N/N=C/c3ccccc3[N+](=O)[O-])ccc12	59%	-2%	6%	56µM*	-3%	?
Cc1nnc(SCC(=O)Nc2nc(-c3ccccc3)cs2)n1N	-5%	i	-1%	1%	-4%	-2%
COc1ccc(N=c2nc(-c3ccc(C)cc3)n(-c3ccccc3)s2)cc1	/	/	/	5%	/	/
CN(c1ccccc1)S(=O)(=O)c1cccc(C(=O)NCCc2ccc(O)c(O)c2)c1	3.5µM*	-11%	-2%	-3%	-10%	-9%
O=C(O)CN1C(=O)/C(=C/c2ccc(SCc3ccccc3)o2)SC1=S	-26%	25µM*	?	/	28µM*	126%
O=c1c2ccccc2sn1-c1cccc(Cl)c1	7.9µM*	/	i	/	/	/
CC(=O)N1CCc2cc(S(=O)(=O)Nc3ccc(C)c(C)c3)ccc21	/	/	/	1%	/	/
CCc1ccc(C(c2ccc(CC)cc2)C(Cl)Cl)cc1	0%	-8%	-3%	20µM*!	0%	/
COc1ccc(-c2nn(-c3ccccc3)cc2/C=C2/SC(=S)N(CCC(=O)O)C2=O)c(C)c1	?	/	-3%	40µM*	?	?
Cc1c(P(=S)(c2ccccc2)c2ccccc2)c2ccccc2n1CCCc1ccccc1	/	/	/	1%	/	/
COCCn1c(C)cc(C(=O)COC(=O)c2ccc(S(=O)(=O)N(C)C)cc2)c1C	3%	/	7%	0%	46%	/
Cc1csc(CNc2ncnc3cc(-c4ccc5c(c4)OCO5)ccc23)n1	/	/	/	0%	/	/
O=C(O)CSc1nc2sc3c(c2c(=O)n1Cc1ccccc1)CCCCC3	-2%	/	-5%	/	21%	-8%
CC(C)(CS(=O)(=O)[O-])NC(=O)CC[N+](C)(C)CCO	-11%	1.4µM*	2.2µM*	-3%	6.3µM*	14µM*
CC[C@H](C)[C@H](NC(=O)[C@H](CCC(=O)O)NC(=O)[C@H](CC(N)=O)NC(=O)[C@@H](N)[C@@H](C)O)C(=O)N[C@H](C(=O)N[C@@H](CCC(=O)O)C(=O)N[C@@H](CCC(=O)O)C(=O)N[C@@H](CCC(N)=O)C(=O)N[C@@H](Cc1ccc(O)cc1)C(=O)N[C@H](C(=O)N1CCC[C@H]1C(=O)N[C@@H](CCC(N)=O)C(=O)N[C@@H](CO)C(=O)N[C@@H](CC(C)C)C(=O)N[C@@H](C)C(=O)N[C@H](C(=O)N[C@@H](CC(C)C)C(=O)N[C@@H](CCC(=O)O)C(=O)N[C@@H](CO)C(=O)N[C@H](C(=O)N[C@@H](Cc1ccccc1)C(=O)N[C@@H](CCC(N)=O)C(=O)N[C@@H](CCC(=O)O)C(=O)N[C@@H](CC(C)C)C(=O)NCC(=O)N[C@@H](CCCCN)C(=O)N[C@@H](CC(C)C)C(=O)N[C@H](C(=O)NCC(=O)N1CCC[C@H]1C(=O)N[C@@H](CC(N)=O)C(=O)N[C@@H](CO)C(=O)N[C@@H](CCC(N)=O)C(=O)O)[C@@H](C)O)C(C)C)[C@@H](C)O)[C@@H](C)O)C(C)C	/	-17%	/	15%	-2%	3%
Cc1ccc(S(=O)(=O)/N=C2\C=C(Nc3cccc(C(=O)O)c3)C(=O)c3ccccc32)c(C)c1	19%	/	i	9%	53%	25µM*
O=C1CCc2cc(S(=O)(=O)Nc3ccc(Cl)c(Cl)c3)ccc2N1	/	/	/	1%	/	/
S=c1[nH]nc(-c2ccc3ncccc3c2)n1-c1ccc2c(c1)OCCO2	6.3µM*	i	-1%	9%	11%	-1%
N#Cc1c(-c2cccs2)nc(SCc2ccc(Cl)cc2)[nH]c1=O	-28%	20%	-8%	-9%	-15%	28µM*
C=C1C(=O)OC(CCCCCCCC)C1C(=O)O (configuration not stated)	/	-7%	/	8%	-2%	-5%
COc1cccc(C2c3c(ncn(-c4ccc(Br)cc4)c3=N)Oc3ccc4ccccc4c32)c1 (configuration not stated)	/	/	/	3%	/	/
C=CCN(CC=C)S(=O)(=O)c1ncn[nH]1	-1%	-15%	-9%	40µM*	-5%	-3%
